Laboratory results reported in PubChem BioAssay AID602449 (Sanford-Burnham Center for Chemical Genomics, 2012).
The whole screen tested about 360,000 compounds, of which about 5,000 (1.4%) were called active.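 The calls were made as follows: active = inhibition of 50% or more, scaled per plate between neutral and stimulator controls; inactive = the rest.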 The list comes from a sample in which actives are over-represented; it also holds similar structures and randomly drawn compounds.

Assay: mitochondrial permeability transition pore inhibitors, primary screen, biochemical, isolated mouse mitochondria, absorbance (AID 602449);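 also: 0% = DMSO wells given calcium and 100% = 1 mM EGTA wells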
Settings: Ca2+ swelling absorbance, 30 min, at 10 µM, active compounds read high

inhibition, active:
Cc1cc(NC(=O)Nc2ccc(Cl)cc2)n(-c2ccccc2)n1 70.8%
O=[N+]([O-])c1cc(Cl)cc(/C=N/NC(=S)Nc2cc(S(=O)(=O)N3CCOCC3)ccc2Cl)c1O 76.5%
O=C(CSc1nc(-c2ccccc2)cs1)Nc1cccc([N+](=O)[O-])c1 93%
COc1ccc2oc(-c3cccc(NC(=O)CSc4ccc(Cl)cc4)c3)nc2c1 86.6%
O=C(Nc1nc2c(F)cc(F)cc2s1)C1COc2ccccc2O1 (stereo unspecified) 63.7%
Cc1nnc(NC(=O)Nc2ccc(Cl)c(Cl)c2)s1 88.5%
CC1(C)CC(=O)c2sc(N)nc2C1 83.2%
Cc1oc2cc([N+](=O)[O-])c(O)c([N+](=O)[O-])c2c1C(=O)c1ccc(Br)cc1 74.4%
Cc1nc2c(OCc3cccc(Cl)c3)cccn2c1N(C)CC1CC1 88.2%
O=C(CCN1C(=O)/C(=C/c2cccs2)SC1=S)NNC(=O)c1cccc(O)c1 67.7%
COC(=O)c1ccc(NC(=O)c2ccccc2NS(=O)(=O)c2ccccc2)cc1 102%
Cc1ccc(C)c(NC(=S)NNC(=S)Nc2ccc(C(C)C)cc2)c1 93.7%
Cc1ccc(S(=O)(=O)Nc2ccc3ncccc3c2)cc1 85%
CCCc1cc(=S)n2c([nH]c3ccccc32)c1C#N 94.4%
O=C(Nc1cccc(C(F)(F)F)c1)c1ccc(N2CCNCC2)c([N+](=O)[O-])c1 69.8%
O=C(Nc1cccc(-c2cccc(Cl)c2)c1)C1CCN(C2CCC2)CC1 65.4%
NS(=O)(=O)c1ccc(NC(=S)Nc2ccc(Br)c(Cl)c2)cc1 102%
S=C(NCc1ccc(Cl)cc1)NC12CC3CC(CC(C3)C1)C2 96.8%

inhibition, inactive:
O=C(NC(Cc1c[nH]c2ccccc12)C(=O)O)/C(=C/c1ccco1)NC(=O)c1ccccc1 (stereo unspecified) -1%
Cc1nnc(NC(=O)Cn2c(=O)sc3ccccc32)s1 -2.7%
O=C1CCC(C(=O)N2CCCCO2)CN1Cc1cccc(C(F)(F)F)c1 (stereo unspecified) 0.5%
O=C(Nn1cnc2ccccc2c1=O)c1ccc(F)cc1Cl 0.6%
CCCN(CC1COc2ccccc2O1)C(=S)Nc1ccc(C)cc1 (stereo unspecified) 2.3%
Cc1nc(SCC(=O)NC2CCCCC2C)c(C#N)c(C)c1C (stereo unspecified) 0.8%
Cc1cc(C)c(C(=O)CSc2nc(C)cc(=O)[nH]2)c(C)c1 0.6%
Cc1ccc(F)cc1NC(=O)CSCc1c(C)noc1C -0.3%
O=C(Nc1nnc(C2COc3ccccc3O2)o1)c1ccc(F)cc1 (stereo unspecified) -3%
COC(=O)c1ccc(OCC(O)CN(CCO)CC(O)Cn2ccc3ccccc32)cc1 (stereo unspecified) 0%
CSc1ccc(/C=C2\NC(=O)NC2=O)cc1 0.6%
COc1ccc(S(=O)(=O)N2CCN(C(C)C(=O)Nc3ccc(C(C)C)cc3)CC2)cc1 (stereo unspecified) 0.5%
Cc1cccc(NC(=S)NCc2ccc3[nH]c4c(c3c2)CCCC4)c1 1%
CC(C)C[C@H]1CN([C@@H](CC(C)C)CN2CCC[C@@H]2CN2C(=O)C(=O)NC[C@@H]2Cc2ccccc2)C(=O)C(=O)N1CCc1ccccc1 1.7%
Cc1ccc(C)c(S(=O)(=O)N2CCN(CC(=O)Nc3ccc([N+](=O)[O-])cc3)CC2)c1 7.1%
COc1ccccc1Nc1ncc(C(C)=O)c(C)n1 -2.1%
O=S(=O)(Cc1cc(Cl)nc(-c2cccnc2)n1)c1ccccc1 0.8%
N=c1n(CCc2ccccc2)c2ccccc2n1Cc1ccccc1F 8.3%
COc1nc(NC2CCCCC2)nc(N2CCCCCC2)n1 20.8%
O=C(Nc1ccccc1)c1ccccc1Br -0.9%
Cc1ccc(NC(=O)c2cccc(S(=O)(=O)N3CCCc4ccccc43)c2)nc1 -1.2%
Clc1ncn(CCOc2ccccc2)c1Cl -3.1%
CCOC(=O)CNC(=O)CSc1ncccc1-c1nc2ccccc2[nH]1 0%
CC(Oc1ccc(F)cc1)C(=O)Nc1ccccc1C(=O)NC1CC1 (stereo unspecified) -1.6%
COc1cccc(C(C(=O)NC2CCCC2)N(C(=O)c2ccco2)c2cccc(C(C)=O)c2)c1OC (stereo unspecified) -2.4%
Cc1cc(C)cc(OCC(=O)Nc2cc(NC(=O)COc3cc(C)cc(C)c3)cc(C(=O)O)c2)c1 1.6%
COc1ccc(NC(=O)CN(C)C(=O)c2cccc(S(=O)(=O)N3CCN(c4ccccc4)CC3)c2)cc1 1.3%
COC(=O)c1nc(NC(=O)c2ccc(F)cc2)n[nH]1 11.4%
COc1ccc(-n2c(C)cc(C(=O)COC(=O)c3cc(OC)c(OC)cc3NC(=O)c3cccs3)c2C)cc1 3.8%
CCOC(=O)c1ccc(N/C(=N/S(=O)(=O)c2ccccc2)c2ccccc2)cc1 1.7%
CC(=O)N(CC1CCCO1)C1(C(=O)NC2CCCC2)CCCCC1 (stereo unspecified) 1.8%
CCOc1ccc(S(=O)(=O)NCCCn2ccnc2)cc1NC(C)=O -0.5%
CC1CCCC(C)N1C(=O)COC(=O)c1ccccc1C(=O)c1ccccc1 (stereo unspecified) -1.2%
c1csc(-c2nnc(COc3ncnc4sccc34)o2)c1 1.9%
CCCCc1nc(NCc2ccccc2)c(C#N)c2c1CCCC2 5.4%
N#Cc1c(NC(=O)CCCN2C(=O)c3ccccc3C2=O)oc(-c2ccccc2)c1-c1ccccc1 -0.2%
COc1cc(OC)c(C(=O)NNC(=O)c2ccccc2-n2cccc2)cc1OC -0.2%
Cc1ccc(-c2csc(NC(=O)C3=COCCO3)n2)cc1C 4.6%
Cc1nn(-c2ccccc2)c(CC(C)(C)C(=O)O)c1C(=O)O -5.4%
O=C(COc1ncnc2ccccc12)NC(=O)NCc1ccccc1 -0.1%
CCCNC(=O)NCc1ccc(N2CCCC2=O)cc1 2.2%
Cc1nnc(SCC(=O)N2CCOCC2)[nH]c1=O 26.4%
CCOC(=O)C1CCN(C(=O)CSc2cc(=O)n(C)c3ccccc23)CC1 0.5%
O=S(=O)(N1CCCCC1)N1CCNCC1 1.7%
CCOc1ccc(C(O)Cn2c(=N)n(CCN3CCCCC3)c3ccccc32)cc1 (stereo unspecified) 3.5%
CCc1cc(C(=O)OC)c(NC(=O)CC2Sc3ccc(C(F)(F)F)cc3NC2=O)s1 (stereo unspecified) 3.8%
Cc1ccc(NC(=O)c2ccc(Oc3ncccn3)cc2)cc1 0.4%
CCc1cccc(NC(=S)N(CCN(C)C)C2CCN(C(C)C)CC2)c1 -1.2%
O=S(=O)(NCCCc1ccccc1)c1ccc(Br)cc1 13.4%
CCC(=O)N1CCc2cc(S(=O)(=O)CCC(=O)N3CCN(c4ccccc4F)CC3)ccc21 0.5%
C[C@H](NC(=O)NCCc1ccccc1)C(=O)O -2.9%
COc1ccccc1N1CCN(Cc2ccc(OC)c3ccccc23)CC1 1.3%
COc1ccc(C(C)C)cc1S(=O)(=O)Nc1ncn[nH]1 -0.4%
CCOC(=O)Nc1ccc2c(c1)N(C(=O)CCN1CCN(CCO)CC1)c1ccccc1CC2 0.2%
CCN(CC)CCCN1C(=O)C(=O)/C(=C(/O)c2c(C)nc3ccccn23)C1c1ccc(C)o1 (stereo unspecified) 1.3%
O=C(COc1ccccc1F)NNC(=O)c1cc(Br)ccc1Cl -1.8%
CCc1cccc(CC)c1NC(=O)COc1ccccc1C(=O)c1cc(C#N)c(=O)n(C2CCCCC2)c1 1%
O=S(=O)([N-]c1nc2ccccc2nc1-[n+]1ccc(Cc2ccccc2)cc1)c1ccc(Br)s1 5%
COc1cc(C(C(=O)NC2CCCC2)N(C(=O)c2ccco2)c2ccccc2C(C)=O)cc(OC)c1OC (stereo unspecified) -1.2%
CC1=C(C(=O)NC2CC(C)(C)Cc3c2cnn3-c2ccc(C)cc2)OCCO1 (stereo unspecified) -0.2%
CCOC(=O)N1CCN(C(=O)Cc2ccc(-n3c(=S)[nH]c4ccccc4c3=O)cc2)CC1 -1.2%
O=C(c1cccc(F)c1)N1CCN(c2ccc([N+](=O)[O-])c3cccnc23)CC1 0.3%
O=C(COc1ccc(S(=O)(=O)N2CCOCC2)cc1Cl)N1CCOCC1 0.5%
O=C(NCc1ccccn1)c1cnc2sccn2c1=O -2.8%
Cc1cc(C)c(NC(=O)CSc2nc3ccncc3[nH]2)c(C)c1 -1.3%
CCCCOC(=O)CCCc1ccc([N+](=O)[O-])cc1[N+](=O)[O-] 1.5%
CC(C)=C1SC(N2CCN(c3ccc(C)c(Cl)c3)CC2)=NC1=O 2.6%
COc1cccc(NC(=O)CN(C)C(=O)CSCc2nc3scc(-c4cccs4)c3c(=O)[nH]2)c1 -0.9%
Cc1cc([N+](=O)[O-])ccc1NCc1cccc([N+](=O)[O-])c1 6.8%
COCCCNC(=O)CN1C(=O)CSc2ccc(S(=O)(=O)N3CCOCC3)cc21 2.1%
Cc1sc2ncnc(N3CCC(C(=O)NNC(=O)c4ccc(F)cc4)CC3)c2c1C 0.7%
Cc1cc(C(=O)NC2CCN(Cc3ccccc3)CC2)n[nH]1 -1.6%
CC1=C(C(=O)N2CCOCC2)CC(CC(=O)NCCN2CCOCC2)C(=O)N1CCC1=CCCCC1 (stereo unspecified) 5.2%
